CYP2C19 inh: blocks human cytochrome P450 2C19; P33261; CYP2C19 Supersomes, luciferin-H EGE luminescence, 30 min; inhibition, % at 5 µM; hit rate 21% among 96,000;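 active = CYP2C19 inhibition above a set limit at 5 µM in the primary screen, cut at about 50% in these data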;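 note: plate controls were negative control wells for no effect and 2.5 mM tranylcypromine positive control for full effect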
CYP2C9 inh: human CYP2C9 inhibition; P11712; CYP2C9 Supersomes, luciferin-H conversion, luminescence; inhibition, % at 5 µM; hit rate 20% among 96,000;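 active = blocking of liver enzyme CYP2C9 beyond about 50% at 5 µM, limit read from the data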
Target sequence (P11712 whole entry, looked up): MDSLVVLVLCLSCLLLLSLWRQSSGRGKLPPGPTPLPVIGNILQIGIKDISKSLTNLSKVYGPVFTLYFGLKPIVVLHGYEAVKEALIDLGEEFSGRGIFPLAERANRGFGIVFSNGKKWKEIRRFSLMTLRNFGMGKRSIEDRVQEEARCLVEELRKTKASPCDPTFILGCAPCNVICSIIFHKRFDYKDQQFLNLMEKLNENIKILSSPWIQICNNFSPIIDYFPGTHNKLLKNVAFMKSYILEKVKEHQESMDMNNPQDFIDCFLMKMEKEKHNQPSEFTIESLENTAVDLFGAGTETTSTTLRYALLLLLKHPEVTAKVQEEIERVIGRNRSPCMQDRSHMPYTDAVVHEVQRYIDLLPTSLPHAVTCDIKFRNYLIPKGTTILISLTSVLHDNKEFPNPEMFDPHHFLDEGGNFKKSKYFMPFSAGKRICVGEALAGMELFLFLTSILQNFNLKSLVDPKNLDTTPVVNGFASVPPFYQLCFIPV
CYP2C19 activ: increases human CYP2C19 enzyme activity; recombinant CYP2C19, luciferin-H EGE luminescence; active compounds read high; 0 = fully inhibited enzyme, 1 = untreated enzyme; activation factor at 5 µM; 96,000 tested, under 10 active;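 active = activation factor of at least 2 at 5 µM in the primary screen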;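 note: 0 = wells with 2.5 mM tranylcypromine and 1 = vehicle-only wells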
EphB4 ephrin blk: blocks human EphB4 binding to ephrin-B2; hit rate 0.15% among 97,000; EphB4 LBD / TNYL-RAW-Alexa532 peptide, fluorescence polarization; AID 720; P54760; inhibition, % at 7 µM;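 active = inhibition above the screen-wide mean inhibition plus 3 SD, cut at about 15% in these data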;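 note: 0% = DMSO wells and 100% = excess unlabeled TNYL-RAW peptide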
CYP2C9 act: CYP2C9 (human) activation; P11712; recombinant CYP2C9, luciferin-H conversion, luminescence; active compounds read high; factor 1 = untreated enzyme, 0 = blocked; activation factor at 5 µM; hit rate 1.4% among 96,000; AID 1024;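 active = activation factor of 2 or more for CYP2C9 at a 5 µM dose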;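 note: 0 = sulfaphenazole-blocked wells and 1 = vehicle-only wells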
* hit, by the source's call. Sampled rows, rich in hits. Any-hit rate of the full collection: about 27%.

For O=C(c1csc2c1CCCC2)N1CCN(c2ncccn2)CC1 the results were CYP2C19 inh 65.1*, CYP2C9 inh 82.1*, CYP2C19 activ 0.3, EphB4 ephrin blk 3.5 and CYP2C9 act 0.2.
CC1(C)NC(=O)N(CC(O)CN(Cc2ccccc2)Cc2ccccc2)C1=O (stereo not given) was read as CYP2C19 inh 84.7*, CYP2C9 inh 28.3, CYP2C19 activ 0.2, EphB4 ephrin blk -0.6 and CYP2C9 act 0.7.
For O=C(c1cn(-c2ccccc2)nc1-c1ccncc1)N1CCCCC1 the results were CYP2C19 inh 52.1*, CYP2C9 inh 47.9, CYP2C19 activ 0.5, EphB4 ephrin blk 5.8 and CYP2C9 act 0.5.
Screening COc1ccc(C)cc1NC(=O)c1ccoc1C returned CYP2C19 inh 1.9, CYP2C9 inh -21.7, CYP2C19 activ 1, EphB4 ephrin blk 0.9 and CYP2C9 act 1.2.
For O=C(CC1(O)C(=O)N(Cc2ccccc2)c2ccccc21)c1ccc2c(c1)OCO2 (stereo not given) the results were CYP2C19 inh 12.3, CYP2C9 inh 19.7, CYP2C19 activ 0.9, EphB4 ephrin blk -1.8 and CYP2C9 act 0.8.
`N#CCCN(CCC#N)c1nncs1` gave CYP2C19 inh -4.7, CYP2C9 inh 5.6, CYP2C19 activ 1, EphB4 ephrin blk -2.2 and CYP2C9 act 0.9.
COCCn1c(SCC(=O)Nc2ccc(NC(=O)c3ccco3)c(OC)c2)nc2ccccc2c1=O was read as CYP2C19 inh -1.6, CYP2C9 inh 20.8, CYP2C19 activ 1, EphB4 ephrin blk 1.9 and CYP2C9 act 0.8.
CCOC(=O)CNC(=O)CSc1ncnc2c1cnn2-c1ccc(OC)cc1 was read as CYP2C19 inh 13.0, CYP2C9 inh 17.4, CYP2C19 activ 0.9, EphB4 ephrin blk 3.7 and CYP2C9 act 0.8.
`O=C1c2ccccc2C(O)(c2ncc[nH]2)N1CCc1ccccc1` (stereo not given) gave CYP2C19 inh 91.9*, CYP2C9 inh -0.8, CYP2C19 activ 0.1, EphB4 ephrin blk 5.3 and CYP2C9 act 1.
`CC(C)c1ccccc1NC(=O)c1cccc(NC(=O)c2ccccc2)c1` gave CYP2C19 inh 22.4, CYP2C9 inh 69.3*, CYP2C19 activ 0.8, EphB4 ephrin blk -3.2 and CYP2C9 act 0.3.
For C=CCN=C(NC#N)SCc1ccccc1 the results were CYP2C19 inh 43.7, CYP2C9 inh 11.9, CYP2C19 activ 0.6, EphB4 ephrin blk 1.1 and CYP2C9 act 0.9.
For CCOc1cc2[nH]c(=O)n(CCCC(=O)NCc3ccc(OC)cc3)c(=O)c2cc1OCC the results were CYP2C19 inh 16.0, CYP2C9 inh 47.0, CYP2C19 activ 0.8, EphB4 ephrin blk 3.5 and CYP2C9 act 0.5.
`Cc1nc2ccccc2c(=O)[nH]1` gave CYP2C19 inh -14.9, CYP2C9 inh -28.9, CYP2C19 activ 1.1, EphB4 ephrin blk 6.2 and CYP2C9 act 1.3.
`O=C(Nc1ncn[nH]1)c1ccc([N+](=O)[O-])cc1[N+](=O)[O-]` gave CYP2C19 inh -1.8, CYP2C9 inh 4.1, CYP2C19 activ 1, EphB4 ephrin blk -0.5 and CYP2C9 act 1.
COc1cccc(-c2nnc(SCC(=O)Nc3cc(C)ccc3OC)n2N)c1 was read as CYP2C19 inh 18.4, CYP2C9 inh 17.2, CYP2C19 activ 0.8, EphB4 ephrin blk -6.3 and CYP2C9 act 0.8.
COc1ccc(Cc2c(O)nc(SC)n(C(C)=O)c2=O)cc1 was read as CYP2C19 inh 52.8*, CYP2C9 inh 45.4, CYP2C19 activ 0.5, EphB4 ephrin blk 4.8 and CYP2C9 act 0.5.
For CC(C)CN(CC(C)C)c1nc(N)c(C#N)c(CC#N)c1C#N the results were CYP2C19 inh 69.1*, CYP2C9 inh 85.6*, CYP2C19 activ 0.3, EphB4 ephrin blk -8.7 and CYP2C9 act 0.1.
COc1ccc(C2CC(c3ccccc3)n3nnnc3N2)cc1 (stereo not given) was read as CYP2C19 inh 98.4*, CYP2C9 inh 87.3*, CYP2C19 activ 0, EphB4 ephrin blk -4.7 and CYP2C9 act 0.1.
`CC(=O)OC(C#CCN1CCOCC1)c1ccccc1` (stereo not given) gave CYP2C19 inh 4.4, CYP2C9 inh 7.1, CYP2C19 activ 1, EphB4 ephrin blk -4.1 and CYP2C9 act 0.9.
CCCCCCOc1ccc(OCC(O)CN2C(=O)NC(C)(C)C2=O)cc1 (stereo not given) was read as CYP2C19 inh 14.7, CYP2C9 inh 13.6, CYP2C19 activ 0.9, EphB4 ephrin blk 1.2 and CYP2C9 act 0.9.
`O=C(Nc1cnn(C23CC4CC(CC(C4)C2)C3)c1)c1cnn2c(C(F)(F)F)cc(-c3ccco3)nc12` gave CYP2C19 inh 64.8*, CYP2C9 inh 78.3*, CYP2C19 activ 0.4, EphB4 ephrin blk 2.0 and CYP2C9 act 0.2.
CCOc1ccc(-c2nc(-c3cccnc3)no2)cc1 was read as EphB4 ephrin blk -3.7.
`COC(=O)COc1ccc(S(=O)(=O)Nc2ccc(C(N)=O)cc2)cc1Cl` gave CYP2C19 inh 14.7, CYP2C9 inh 41.5, CYP2C19 activ 0.9, EphB4 ephrin blk -9.3 and CYP2C9 act 0.6.
Screening O=C(CSc1nc2ccccc2c(=O)n1-c1ccc(F)cc1)NCc1ccco1 returned CYP2C19 inh 35.1, CYP2C9 inh 18.9, CYP2C19 activ 0.6, EphB4 ephrin blk -2.4 and CYP2C9 act 0.8.
O=C(Nc1sc2c(c1C(=O)NCc1ccco1)CCCC2)c1ccc2c(c1)OCO2 was read as CYP2C19 inh 63.3*, CYP2C9 inh 84.5*, CYP2C19 activ 0.4, EphB4 ephrin blk -1.4 and CYP2C9 act 0.2.
`CCOC(=O)c1ccc(COC(=O)CNC(=O)CNC(=O)c2ccc(OC)cc2)o1` gave CYP2C19 inh 30.6, CYP2C9 inh 46.3, CYP2C19 activ 0.7, EphB4 ephrin blk -1.0 and CYP2C9 act 0.5.
For CCCCN(C)C(=O)C1CCN(Cc2ccc(OCc3ccccc3)cc2)CC1 the results were EphB4 ephrin blk 5.9.
Screening CCOC(=O)N1CCN(C(=O)CCSCCc2ccncc2)CC1 returned CYP2C19 inh 62.6*, CYP2C9 inh 32.5, CYP2C19 activ 0.4, EphB4 ephrin blk 8.0 and CYP2C9 act 0.7.
For CCOc1ncccc1C(=O)OCc1nnc(-c2ccccc2)o1 the results were CYP2C19 inh 84.0*, CYP2C9 inh 28.2, CYP2C19 activ 0.2, EphB4 ephrin blk 1.0 and CYP2C9 act 0.7.
`O=C1c2[nH]nc(-c3ccccc3O)c2C(c2cccc(O)c2)N1Cc1ccco1` (stereo not given) gave CYP2C19 inh 26.6, CYP2C9 inh 11.1, CYP2C19 activ 0.7, EphB4 ephrin blk -2.9 and CYP2C9 act 0.9.
Screening COc1cc(/C=C(/C(=O)c2cccs2)c2nc3ccccc3[nH]2)cc(OC)c1O returned CYP2C19 inh 51.2*, CYP2C9 inh 85.5*, CYP2C19 activ 0.5, EphB4 ephrin blk 5.7 and CYP2C9 act 0.1.
CCOC(=O)N1CCN(C(=O)c2ccc(C)c(S(=O)(=O)Nc3ccccc3)c2)CC1 was read as CYP2C19 inh 2.7, CYP2C9 inh 42.7, CYP2C19 activ 1, EphB4 ephrin blk 0.8 and CYP2C9 act 0.6.

Screening results as filed in PubChem.
